Experimental data taken from ChEMBL document CHEMBL5308541, “MAIP: An Open-Source Tool to Enrich High-Throughput Screening Output and Identify Novel, Druglike Molecules with Antimalarial Activity” (ACS Med Chem Lett, 2023).
Among all 150,000 compounds or so, about 540 (0.36%) showed an effect of 50% or more. The list comes from a sample in which strong results are over-represented; it also holds similar structures and randomly drawn compounds.

System: Plasmodium falciparum
Test: Primary screen in NF54 nanoGlo assay, in single point, at 2uM, 72h; a lower Z score goes with more inhibition
Type: functional, Erythrocyte
Settings: timepoint 72 hour

Row | Structure (SMILES) | % Inhibition [%] | Z score
1 | CN1CCC(N(Cc2ccccc2)C(=O)c2cc3cnccc3[nH]2)CC1 | 52 | -7.83
2 | O=C(NCC1CC1)c1cc2c(OCc3ccc(Cl)cc3)cccc2[nH]1 | 51 | -9
3 | O=C(NC1CNCCC1O)c1cc2c(Cl)cccc2[nH]1 (stereo not drawn) | -3 | 0.71
4 | Cc1cc(N2CCC(N(C)Cc3nc4ccc(F)cc4[nH]3)CC2)ncn1 | -13 | 2.24
5 | CCOc1ccc2nc(CN(CC)CC3CCN(C4CCN(C)CC4)CC3)ccc2c1 | 80 | -13.89
6 | Cn1cc(CC(=O)N2CC3CN(Cc4ccns4)CC3(CO)C2)c2ccccc21 (stereo not drawn) | -3 | 0.46
7 | c1ccc(CCC23CN(Cc4ccccn4)CC2CN(Cc2ccns2)C3)cc1 (stereo not drawn) | 86 | -17.09
8 | C[C@@H](c1cc2ccccc2o1)N(C)CCC(=O)N1CCN(c2ccc(F)cc2)CC1 | -2 | 0.48
9 | O=C(c1ccnc2ccccc12)N1CCN(C2CCOCC2)CC1 | -6 | 0.98
10 | O=C1CN(C(=O)c2ccnc3ccccc23)CCN1Cc1ccccc1F | 68 | -13.41
11 | CN(CC(=O)N[C@H]1CCCN(c2cnccn2)C1)C1CCNCC1 | -7 | 1.05
12 | Cc1noc(-c2ccnc(NC[C@H]3CCN(CC(F)(F)F)C3)c2)n1 | 2 | -0.25
13 | Cc1noc(-c2ccnc(NCCc3coc(-c4ccccc4)n3)c2)n1 | 0 | -0.05
14 | Cc1noc(-c2ccnc(NC[C@@H](c3ccccn3)N3CCOCC3)c2)n1 | 95 | -18.79
15 | CC(C)N1CCN(c2cccc(Nc3ncccn3)c2)CC1 | 5 | -1.03
16 | c1cc(Nc2ccnc(C3CC3)n2)cc(N2CCCCCC2)c1 | -1 | 0.19
17 | Cc1cccc(Nc2ccnc(Nc3ccc(N4CCN(C)CC4)cc3)n2)c1 | 89 | -13.46
18 | CCN(CCN1CCCCCC1)C(=O)NCCNc1ccncc1C | -11 | 2.32
19 | Cc1cnccc1NCCNc1ncc(F)c(N2CCCC2)n1 | 25 | -3.87
20 | Cc1cnccc1NCCNCc1cccc(OCCCCN2CCOCC2)c1 | 95 | -20.36
21 | Cc1cnccc1NCCNCc1cnc(N2CCCCC2)nc1 | 57 | -12.25

Row | Structure (SMILES) | % Inhibition [%] | Z score
22 | CN(CCCNc1nccc2ncncc12)CC(F)(F)F | -2 | 0.32
23 | Cc1cccc(-c2cccc(N3CCC(NCc4cc(C)[nH]n4)CC3)c2)c1 | -7 | 1.27
24 | Cc1ccccc1-c1cccc(N2CCC(NCC3CCNCC3)CC2)c1 | 98 | -19.56
25 | Cc1cccc(-c2cccc(N3CCC(NC[C@H]4CCC(=O)N4)CC3)c2)c1 | 1 | -0.25
26 | NC(=O)C1CCN(CCCNc2ncnc3ccccc23)CC1 | 14 | -2.8
27 | Cc1cccc2c(NCCCCN3CCN(CCO)CC3)ncnc12 | -12 | 1.79
28 | CCc1ccc2ncnc(NCCCN3CCN(CCO)CC3)c2c1 | 65 | -12.99
29 | Cc1ccc(-c2cccc3c(C(=O)NCCCN4CCC(N5CCCCC5)CC4)cc(C)nc23)cc1 | 98 | -16.9
30 | Cc1cc(O)c2cccc(-c3cccc(C(=O)NCCCN4CCCC4)c3)c2n1 | -1 | 0.22
31 | Cc1cnccc1NCCNC1CCN(C(=O)[C@@H]2CCCO2)CC1 | -9 | 1.97
32 | Cn1cncc1[C@@H]1CNC[C@H]1CNC(=O)c1ccccc1NC1CCCCC1 | 75 | -14.83
33 | COC(CN(Cc1nc(N)nc(Nc2ccc(C)cc2)n1)Cc1nc(N)nc(Nc2ccc(C)cc2)n1)OC | 85 | -18.33
34 | CCOc1cc(C(=O)NC2CCN(CC3CCCC3)CC2)cc(-c2ccccc2)c1OC | 71 | -12.46
35 | CN(C)CCn1ncc(C(=O)NC2CCN(CC3CCCC3)CC2)c1-c1ccccc1 | 0 | 0.06
36 | CCc1ccc2nc(NC[C@H]3CCCN3C)cc(C)c2c1 | -2 | 0.32
37 | Cc1ccc2cc(CNC[C@H]3CCN(C4CC4)C3)ccc2n1 | 0 | 0.09
38 | Cc1ccc2nc(NC[C@H]3CCN(C4CC4)C3)cc(C)c2c1 | 55 | -8.34
39 | COc1ccnc(NCCCc2nc(-c3ccncc3)cs2)n1 | 69 | -13.68
40 | Nc1nnc(CCCNc2nccc(-c3ccncc3)n2)s1 | -9 | 1.91
41 | c1ccc2c(Nc3ccc4[nH]cnc4c3)c3ccccc3nc2c1 | 98 | -19.44
42 | Clc1cc(Nc2c3ccccc3nc3ccccc23)ccc1Oc1ccc2ccccc2c1Cl | -10 | 1.68

Row | Structure (SMILES) | % Inhibition [%] | Z score
43 | Oc1ccc(OC(F)(F)F)cc1-c1ccc2nccn2n1 | 86 | -17.13
44 | CC(C)Nc1cc(-c2cc(OC(F)(F)F)ccc2O)ncn1 | 1 | -0.31
45 | c1ccc(CNc2ccc(-c3noc(C45CCCN(CCC4)C5)n3)cn2)cc1 | 81 | -17.51
46 | c1cc(-c2noc(C34CCCN(CCC3)C4)n2)cc(-n2ccnc2)c1 | 9 | -1.87
47 | c1ccc(-c2nc3c(c(NCCNc4ncccn4)n2)CCC3)nc1 | 41 | -7.15
48 | Cc1cc(F)ccc1CNc1ccc(N2CCN(C)CC2)nc1 | 3 | -0.45
49 | OC1(Cn2ccnc2)CCN(Cc2ccnc3ccccc23)CC1 | -5 | 0.98
50 | Cc1c(CN2CCC(O)(Cn3ccnc3)CC2)[nH]c2c(Cl)cccc12 | 95 | -16.38
51 | CCn1cc(-c2cccc(C(=O)N[C@@H](C)CN3CCc4ccccc4C3)c2)cn1 | 53 | -10.47
52 | CNC(=O)c1ccc(C(=O)Nc2nc(C3(C)CC3)ns2)cn1 | 23 | -4.92
53 | Cc1cc(C)c(C)c(S(=O)(=O)NC2COCC2Cc2ccncc2)c1C (stereo not drawn) | 0 | -0.02
54 | CCCC(=O)NC1COCC1Cc1ccncc1 (stereo not drawn) | 82 | -16.24
55 | COCCC(=O)NC1COCC1Cc1ccnc2ccccc12 (stereo not drawn) | 1 | -0.24
56 | CNc1nc(N2CCN(CC(=O)NC3CCCCC3)CC2)nc2ccccc12 | 80 | -14.07
57 | Cc1nc(N2CCN(CC(=O)NC3CCCCC3)CC2)c2cc[nH]c2n1 | -11 | 2.32
58 | CCN1CCC[C@@H]1CN(CCN(C)C)C(=O)c1ccc(-c2cncnc2)cc1F | 2 | -0.24
59 | N[C@H]1CC[C@@H](NC2CCN(c3ccc(F)c(F)c3)CC2)CC1 | 53 | -9.21
60 | Fc1ccc(N2CCC(N[C@@H]3COC4(CCNCC4)C3)CC2)cc1F | 23 | -4.05
61 | CCc1ccc(Nc2nc(C(=O)NCCc3c[nH]cn3)nc3ccccc23)cc1 | 7 | -1.15
62 | COc1ccc(-c2cncc(C(=O)NCC3CCN(CCN(C)C)CC3)c2)cc1 | 94 | -16.22
63 | COCCN1CCC(CN(C)C(=O)c2ccc(-c3cncc(N)c3)cc2)CC1 | 2 | -0.4

Row | Structure (SMILES) | % Inhibition [%] | Z score
64 | Cc1cc(O)c(Cl)cc1-c1ncnc2[nH]ccc12 | 1 | -0.29
65 | Cc1cc(O)c(Cl)cc1-c1ccc2ncnc(N)c2c1 | -5 | 0.82
66 | Cc1cc(O)c(Cl)cc1-c1cccc2c(N)ccnc12 | 82 | -14.53
67 | Cc1cc(O)c(Cl)cc1-c1ccc2nccc(N)c2c1 | 91 | -15.94
68 | Cn1ccc2c(-c3cccc4c(N)ccnc34)ccnc21 | 6 | -1.24
69 | OC[C@H](CNCc1cc2ccc(F)cc2[nH]1)c1ccccc1Cl | 41 | -6.28
70 | O[C@@H](CNCc1cc2cc(Cl)c(Cl)cc2[nH]1)c1ccc(F)cc1 | 76 | -13.27
71 | CC(CNc1nc(NCC(C)N2CCOCC2)c2cc(Cl)ccc2n1)N1CCOCC1 (stereo not drawn) | 78 | -13.62
72 | CCN1CCN(CCOc2ccccc2CN(C)Cc2cccc3cnccc23)CC1 | 7 | -1.54
73 | CN1CCN(CCOc2ccccc2CN(C)Cc2cc3cc(F)ccc3[nH]2)CC1 | 73 | -14.51
74 | COc1ccc(-c2ccnc(C3CCN(c4ccnc(C#N)n4)CC3)n2)cc1 | -1 | 0.14
75 | c1ccc(-c2ccnc(C3CCN(CC45CNCC4C5)CC3)n2)cc1 (stereo not drawn) | 89 | -13.57
76 | c1cc(N2CCOCC2)nc(C2CCN(CC34CNCC3C4)CC2)n1 (stereo not drawn) | -8 | 1.26
77 | O=C(NCc1cccc(-c2cccnc2)c1)N[C@H]1CCN(C2CCCCC2)C1 | 51 | -7.77
78 | C[C@H]1CN(C2CCOCC2)CCN1C(=O)NCc1cccc(-c2cccnc2)c1 | -1 | 0.29
79 | CC(C)c1ccc(-c2nc(CN3CCCCC3)cc(CN3CCCCC3)c2O)cc1 | 90 | -15.77
80 | Cc1ccc(Nc2ncc(-c3ccc(Cl)c(OC(F)(F)F)c3)cn2)cc1 | -5 | 1
81 | CCN1CCN(c2ccc(CNCc3cccc(O)c3)cc2F)CC1 | 90 | -19.29
82 | CN1CCCN(Cc2ccc(CNCc3cccc(O)c3)cc2)CC1 | 17 | -3.36
83 | Cc1nc2ccccc2c(O)c1CC[C@H](C)NC1CCNCC1 | -3 | 0.51
84 | CCCCN(C)C[C@@H](C)NC(=O)CCCN1CCN(c2ccccc2)CC1 | -5 | 1.09
